# High-throughput results deposited in PubChem BioAssay by National Center for Advancing Translational Sciences (NCATS).
# TDP1 cell CPT – DT40-hTDP1 cell growth loss with CPT | chicken DT40 Tdp1-/-;hTDP1 cells + 20 nM CPT, ATP luminescence, 48 h | Potency, µM (highest dose often 46.2 µM), without a hit: top-dose activity change, negative = growth inhibition, usual class: inhibitors | 420,000 compounds, 12% hits | AID 686979; note: % is set by controls: 0 for no effect and ±100 for the full control effect; nearly all actives have a fitted effect of over 55% in size
#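 Chicken DT40 Tdp1-/- cells complemented with human TDP1, 400 cells/well, exposed to compounds plus 20 nM camptothecin for at least 48 h at 37 C; viability read as ATP content by CellTiter-Glo luminescence.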
# TDP1 block – TDP1 (human) enzyme inhibition; AID 485290; recombinant TDP1, AlphaScreen DNA substrate cleavage; 350,000 compounds, 0.28% hits; Q9NUW8; Potency, µM (series often up to 130 µM), without a hit: at the top dose activity change, negative = inhibition, hits mostly inhibitors; note: % is set by controls: 0 for no effect and ±100 for the full control effect; nearly all actives have a fitted effect of over 40% in size
#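 Tdp1 1 nM final; 15 min RT w/ cpd; substrate 15 nM, 5 min; beads 10 ug/ml, 10 min; AlphaScreen read. Neg ctrl: no enzyme.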
# TDP1 cell noCPT – qHTS for Inhibitors of human tyrosyl-DNA phosphodiesterase 1 (TDP1): qHTS in cells in absence of CPT | DT40 Tdp1-/- hTDP1 cells, no CPT, ATP luminescence, 48 h | Potency, µM (top dose mostly 46.2 µM), for the others: at the highest dose activity change, negative = growth inhibition, most hits filed as inhibitors | 420,000 compounds, 15% hits; note: % is set by controls: 0 for no effect and ±100 for the full control effect; nearly all actives have a fitted effect of over 55% in size
#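 No-CPT arm: Tdp1-/-;hTDP1 DT40 cells (400/well) plus compounds, incubated ≥48 hr at 37 °C. Readout CellTiter-Glo luminescence.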
# ClpP mod – qHTS Assay for Activators of ClpP; ATP-dependent Clp protease proteolytic subunit (Bacillus subtilis (strain 168)), P80244; purified B. subtilis ClpP, FRET peptide cleavage, 20 min; Potency, µM (titrated, usually from 57.5 µM), for the others: at the highest dose activity change, negative = active; 340,000 compounds, 1.9% hits; AID 651965, 2013; active = well fitted falling curve with a large enough effect; inconclusive = small, poorly fitted or top-dose-only effect; inactive = no such curve, though single readings can be large or run the other way; note: the source files actives as falling curves though it sought activators and does not explain the sign; nearly all actives have a fitted effect of over 65% in size
# Target sequence (P80244 whole entry, looked up): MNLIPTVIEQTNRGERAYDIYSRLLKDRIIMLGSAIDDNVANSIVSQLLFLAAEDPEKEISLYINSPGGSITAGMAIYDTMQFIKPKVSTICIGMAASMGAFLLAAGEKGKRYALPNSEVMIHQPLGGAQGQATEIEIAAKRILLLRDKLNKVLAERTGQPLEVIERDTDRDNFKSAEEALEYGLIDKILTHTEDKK
#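 Buffer: 100 mM Tris/HCl pH8, 100 mM KCl, 0.05% low protease BSA, 2.5% glycerol, 0.01% Tween-20. ClpP 10 microg/mL final; 20 min RT; delta FRET normalized to ADEP and DMSO controls.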
# * hit, by the source's call; u = inconclusive; x = not tested or not shown; [ ] = remark or other dose. Rows were chosen to be rich in hits. Some 17% of all compounds tested hit in one or more screens of this group. Unless noted, calls come from the whole dose curve; as a rule, active = well fitted curve in the direction sought with a large enough effect; inconclusive = small, poorly fitted or top-dose-only effect, or another doubt; inactive = no such curve, though single readings can be large; an effect the other way counts as inactive or inconclusive. Potency is the fitted concentration of half-maximal effect.
SMILES,TDP1 cell CPT,TDP1 block,TDP1 cell noCPT,ClpP mod
Cc1cc(C(=O)CSc2nc(N)cc(=O)[nH]2)c(C)n1-c1ccc(OC(F)F)cc1,2.6µM*,6%,1.8µM*,32µM*
CCC1=NN2C(=N)/C(=C\c3cccn3-c3c(C)cccc3C)C(=O)N=C2S1,u,5%,3.7µM*,-2%
Cc1cnc(SCc2ccccn2)nc1C1CCCN(C(=O)c2ccc3[nH]c(C)c(C)c3c2)C1 (centres undefined),-1%[9.04 µM],x,u,x
O=C(CCC1CCCN(C(=O)c2ccc3[nH]ccc3c2)C1)N1CCN(c2ccccn2)CC1 (centres undefined),23µM*,5%,21µM*,x
O=C(CSc1ncnc2c1cnn2-c1ccc(F)cc1)NC1CCCC1,18µM*,0%,21µM*,-4%
CCOC(=O)N1CCN(C(=O)CNC(=O)c2nn(-c3ccc(OC)c(Cl)c3)c(=O)c3ccccc23)CC1,u,0%,9.2µM*,x
NNc1nc(Nc2ccccc2)nc(N2CCCCC2)n1,u,7%,u,-2%
O=C(NC(=S)Nc1ccc(S(=O)(=O)N2CCCCC2)cc1)c1ccc(Cl)cc1,16µM*,-8%,10µM*,-1%
Cc1ccc(CNC(=O)CNC(=O)c2ccc(C(C)(C)C)cc2)n1C,u,4%,u,-2%
CCOC(=O)c1[nH]c2ccccc2c1NC(=O)NC(C)C,5%,3%,-20%,x
CC1CCCN(C(=O)COC(=O)c2ccc3[nH]c4c(c3c2)CCCC4)C1 (centres undefined),u,0%,23µM*,1%
C=CCc1cccc(/C=N/NC(=O)CNc2ccccc2)c1O,21µM*,8%,5.2µM*,0%
CC1=C(C(=O)Nc2nc3ccccc3s2)C(c2ccco2)C(C#N)=C(SCC(=O)NC2CCCCC2)N1 (centres undefined),13µM*,2%,21µM*,0%
CC(/C=N/NC(=O)c1cc(-c2ccc(C)o2)[nH]n1)=C\c1ccccc1,15µM*,6%,16µM*,-10%
Oc1ccc(-c2nn[nH]n2)c2cccnc12,x,3%,x,x
Cc1cc(C(=O)CSc2nnc(-c3ccc(F)cc3)o2)c(C)n1CC1CCCO1 (centres undefined),u,3%,21µM*,1%
COc1ccc(NC(=O)CSC2=Nc3ccccc3C3=NC(Cc4ccccc4)C(=O)N23)cc1Cl (centres undefined),21µM*,9%,u,-5%
CC(Sc1nnc2ccc3ccccc3n12)C(=O)Nc1ccc(Cl)cc1 (centres undefined),15µM*,-8%,u,0%
CC(Nc1c([N+](=O)[O-])c(=O)oc2ccccc12)C(Cl)c1ccccc1 (centres undefined),u,4%,23µM*,-1%
CCOc1ccccc1CNC(=O)c1ccc(Cn2c(SCc3ccccc3)nc3cccnc32)cc1,u,3%,u,16µM*
COc1ccc(C(=O)OCC(=O)Nc2ccc3[nH]c(=O)[nH]c3c2)cc1,-4%,-1%,-10%,1%
COc1cccc(NC(=O)C(Sc2nnc(-c3ccncc3)n2-c2ccc(Cl)cc2)c2ccccc2)c1 (centres undefined),16µM*,3%,21µM*,-18%
COc1ccc(C(=O)CSc2nnc(Cn3cnc4ccccc43)o2)cc1,8.2µM*,7%,16µM*,0%
COc1ccc(-c2c(C#N)c(N)nc3c2CCCC3)cc1OC,-19%,x,-27%,-25%
Cc1c(CC(=O)NCCC(C)C)c(=O)oc2cc3c(cc12)CCC(C)(C)O3,-13%,x,21µM*,x
SMILES,TDP1 cell CPT,TDP1 block,TDP1 cell noCPT,ClpP mod
CN(C)S(=O)(=O)c1cccc(C(=O)Nc2ccccc2C(=O)NC2CC2)c1,-25%,0%,u,-43%
N[C@]1(C(=O)O)CCc2cc(C(=O)O)ccc21,8%,-14%[56.1 µM],-5%,x
Cc1cc(C=O)c(C)n1-c1cccc(C(=O)O)c1,20%,5µM*,0%,x
CCc1ccc(CN(C)C(=O)c2cc(S(=O)(=O)N3CCOCC3)ccc2N2CCCC2)cc1,u,x,u,-4%
Cc1ccc(S(=O)(=O)N2CCN(C(=O)Cn3cnc4c3c(=O)n(C)c(=O)n4C)CC2)cc1C,-16%,7%,2%,-2%
COc1ccccc1N1CCN(C(=O)c2ccc(N(C)S(=O)(=O)c3ccccc3)cc2)CC1,u,15%,u,x
O=C(Cc1cccc(C(F)(F)F)c1)Nc1cc(S(=O)(=O)N2CCOCC2)ccc1N1CCCC1,u,-3%[56.1 µM],u,-1%
CC(C)CC1Nc2ncnc(N3CCN(c4ccccn4)CC3)c2N(Cc2ccc(Cl)cc2)C1=O (centres undefined),u,5%,23µM*,u
O=C(O)COc1ccccc1/C=N/NC(=O)CSc1nc2ccccc2n1Cc1ccc(Cl)cc1,3%,0%,-3%,-3%
Cc1ccc(S(=O)(=O)N2CCCC2C(=O)NCCc2ccccc2)cc1 (centres undefined),-14%,5%,15µM*,-26%
C=C1C=C(C(F)F)n2ncc(C(=O)NCc3ccc(OC)c(OC)c3)c2N1,u,x,u,-1%
CN(C)CCO[C@](C)(c1ccccc1)c1ccccn1,x,12%[21 µM],x,x
CC1(C)Cc2c(C#N)c(NC3CCCCC3)nc(-c3ccco3)c2CO1,x,1%,x,x
COc1cc(/C=C/C(=O)OCC(=O)NCCN2C(=O)CSC2=O)ccc1OCC#N,2%,1%,12%,4%
CC(=O)Nc1cccc(NS(=O)(=O)c2cc3c4c(c2)CCN4C(=O)CC3)c1,-17%,-2%,-16%,-2%
CC[n+]1c(/C=C(\C)SC)sc2ccccc21,9.2µM*,0%,8.2µM*,-3%
COc1cc(-c2nn3c(-c4cccnc4)nnc3s2)cc(OC)c1OC,u,4%,u,u
Cc1ncc2c(c1CNS(=O)(=O)N(C)C)CCN(C(=O)c1c(F)cccc1F)C2,6%[9.04 µM],x,-10%,x
Cc1cccc(C(=O)OCC(=O)NCCN2C(=O)CSC2=O)c1[N+](=O)[O-],0%,1%,6%,-1%
CN(C)c1ccc(/C=C2\C=Cc3ccccc32)cc1,-26%,x,u,3%
CCOC(=O)Cc1csc(NC(=S)NC(=O)c2cc(OC)c(OC)c(OC)c2)n1,u,8%,12µM*,-1%
CCCCc1ccc(NC(=O)N[C@@H](C)C(=O)O)cc1,4.6µM*,0%,5.2µM*,x
Cc1ccc(S(=O)(=O)N2CCN(C(=O)Cn3nc(C)c([N+](=O)[O-])c3C)CC2)cc1,-1%,0%,-7%,0%
O=[N+]([O-])c1ccc2c(c1)C=CC2,u,x,u,0%
CCS(=O)(=O)c1nc2ccccc2n1Cc1ccccn1,-2%,3%,8%,1%
